# Hits are enriched below; roughly 0.6% of the tested compounds scored in any of these assays.
# Mac1 fbg inh – inhibitors of CD11b/CD18 adhesion to fibrinogen, primary screen, K562 cells, luminescence | inhibition, % at 10 µM | ATPlite luminescence; Mn2+ added to activate the integrin | 0.54% of 93,000 active;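 active = primary inhibition of 50% or more at 10 µM, then 40% or more on retest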
# Target sequence (P05107 whole entry, looked up, other chains not shown): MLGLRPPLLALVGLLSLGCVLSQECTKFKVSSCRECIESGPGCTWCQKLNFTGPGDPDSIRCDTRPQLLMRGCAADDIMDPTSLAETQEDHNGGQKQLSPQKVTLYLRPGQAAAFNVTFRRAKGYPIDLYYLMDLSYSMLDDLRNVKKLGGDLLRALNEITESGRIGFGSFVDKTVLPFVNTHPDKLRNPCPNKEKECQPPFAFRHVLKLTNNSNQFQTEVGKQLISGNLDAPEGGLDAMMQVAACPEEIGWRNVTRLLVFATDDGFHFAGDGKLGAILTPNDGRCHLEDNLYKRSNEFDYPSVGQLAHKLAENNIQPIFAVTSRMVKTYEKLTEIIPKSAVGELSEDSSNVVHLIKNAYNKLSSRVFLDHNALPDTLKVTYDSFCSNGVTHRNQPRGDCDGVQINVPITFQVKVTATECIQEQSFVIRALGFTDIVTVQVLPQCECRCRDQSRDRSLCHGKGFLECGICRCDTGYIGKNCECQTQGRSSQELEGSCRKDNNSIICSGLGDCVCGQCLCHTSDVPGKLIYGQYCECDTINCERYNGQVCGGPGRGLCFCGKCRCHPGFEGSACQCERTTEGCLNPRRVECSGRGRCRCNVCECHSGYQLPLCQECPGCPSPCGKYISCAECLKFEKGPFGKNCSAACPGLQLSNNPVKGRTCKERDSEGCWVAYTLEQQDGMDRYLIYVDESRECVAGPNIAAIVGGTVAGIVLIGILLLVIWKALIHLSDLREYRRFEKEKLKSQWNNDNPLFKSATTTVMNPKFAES
# CD11b adhes enh – enhancers of CD11b/CD18 adhesion to fibrinogen, primary screen, K562 cells, luminescence; Integrin beta-2 (Homo sapiens) + Integrin alpha-M (Homo sapiens), P05107+P11215; ATPlite luminescence; activation, % at 10 µM; 0.07% of 93,000 active; AID 1499, 2009;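 active = 10 µM primary screen giving 50% or more activity, confirmed by 40% or more on retest at that dose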
# WNV protease inh – inhibitors of WNV NS2B-NS3 protease, primary screen, biochemical, fluorogenic substrate. Genome polyprotein (West Nile virus), P06935. fluorogenic substrate Ex360/Em465; stronger effect = lower value. z-score (concentration not given with the values). 0.18% of 65,000 active. AID 577, 2007; in the data active = z-score below about -3
# * hit, by the source's call; / = not tested or not shown.
SMILES,Mac1 fbg inh,CD11b adhes enh,WNV protease inh
Cc1ccccc1-n1c(SCC(=O)c2cc(C)n(C)c2C)nnc1-c1ccncc1,10,0,-0.76
COc1ccccc1OCCCCCc1c(C)n[nH]c1C,62*,-8,-0.79
CCCc1nnc(SCc2ccc(OC)cc2)n1N,4,6,0.81
NC(=O)NC1CCCc2c1[nH]c1ccc(Cl)cc21 (configuration not stated),7,1,-3*
COc1cc(CNc2ccc(O)cc2)cc(Br)c1OCc1ccccc1F,72,-8,/
O=C1c2ccccc2C(=O)N1CCCc1c[nH]c2ccc(Cl)cc12,28,-3,/
CCCn1nnc(NC(=O)C(C)Oc2ccc(Cl)cc2Cl)n1 (configuration not stated),4,3,-0.5
COc1cccc2[nH]c3c(N4CCN(Cc5ccc6c(c5)OCO6)CC4)ncnc3c12,8,2,1
CCS(=O)(=O)N1Cc2ccccc2CC1C(=O)N1CCN(c2cccc(C)c2C)CC1 (configuration not stated),-4,41,-3.1*
COc1ccc(-c2nc(CN3CCC(C(=O)NC(C)C)CC3)c(C)o2)cc1OC,/,/,0.24
Cn1c(C(C#N)C(=O)c2sc3ccccc3c2Cl)nc2ccccc21 (configuration not stated),12,0,1.2
CCc1nc(N)c(C#N)c(-c2cccn2C)c1C,/,/,-6.8*
COc1ccc(OC)c(CCNC(=O)Cn2sc3nc(C)cc(C)c3c2=O)c1,52*,-7,-0.66
CN(C)CCCN1C(=O)C(O)=C(C(=O)c2cc3ccccc3o2)C1c1ccccn1 (configuration not stated),/,/,-0.2
COc1ccc(S(=O)(=O)n2nc(OC(=O)c3cccs3)cc2N)cc1,/,/,-5.6*
COC(=O)c1cccc(NC(=O)CSc2nnc(C)n2Cc2ccccc2)c1,-6,2,0.14
CCn1cc(C(=O)Nc2ccccc2C(=O)OC)c(=O)c2ccc(C)nc21,/,/,0.47
Cc1ccc(C)n1-c1ccc(C(=O)NN)cc1,-10,-2,/
CCN1CCN(c2cc(C)c3cc(NC(=O)c4cnccn4)ccc3n2)CC1,-9,0,0.21
Cc1sc2ncnc(NCC(c3ccco3)N(C)C)c2c1C (configuration not stated),/,/,-0.24
OCCNCc1cc(Br)ccc1OCc1ccccc1Cl,-21,0,/
COc1ccc(S(=O)(=O)NCc2ccncc2)cc1OC,-5,-3,1.8
CCCCNC(=O)c1sc(=S)n(-c2ccccc2OC)c1N,-19,5,/
CCOc1ccc(CN(C)CC(=O)Nc2ccc([N+](=O)[O-])cc2Cl)cc1,66,6,/
Cc1cccc(OCCCCc2c(C)n[nH]c2C)c1C,90*,-8,0.58
SMILES,Mac1 fbg inh,CD11b adhes enh,WNV protease inh
NC(=O)[C@H](Cc1cc2ccccc2s1)NC(=O)[C@@H]1CC2(CC(c3cccc(NC(=O)[C@@H]4CCC(=O)N4)c3)=NO2)CN1C(=O)/C=C/c1c(F)cccc1Cl (some centres not stated),1,148*,/
CC(=O)c1ccc(NC(=O)C(=O)c2cn(CC(=O)N3CCCCC3)c3ccccc23)cc1,2,39,/
COc1cccc(NC(=O)N2CCN(Cc3nc4ccccc4c(=O)[nH]3)CC2)c1,/,/,-0.26
Cc1nc2ccc3nc(NC(=O)c4ccc5c(c4)OCCO5)sc3c2s1,-14,17,0.63
O=C(NCCCN1CCCCCC1)C1CC(=O)N(CCc2ccccc2)C1 (configuration not stated),-2,82*,-0.34
Fc1ccc(NC(=S)Nc2ccccc2OC(F)F)cc1Cl,101*,-10,/
CCSc1nnc(NC(=O)NCC(F)(F)F)s1,-3,0,-7.8*
O=C(CN1CCN(S(=O)(=O)c2ccc(Br)cc2)CC1)N/N=C/c1cccnc1,-5,-6,/
O=[N+]([O-])c1cc(S(=O)(=O)Nc2cccc(C(F)(F)F)c2)ccc1-n1nnc2ccccc21,95*,-7,/
O=S(=O)(Nc1nc2ccccc2nc1NCc1ccco1)c1ccc(Cl)cc1,/,/,0.38
CC1(C)CC(=O)C2=C(C1)NC(SCC(=O)Nc1ccccc1)=C(C#N)C21CCCCC1,0,5,2.1
CCOc1ccc(CSC2=NCCN2)cc1Cl,/,/,-0.28
CCc1nc2c(sc3nc(N4CCOCC4)c4c(c32)CC(C)(C)OC4)c(=O)o1,-12,2,-0.67
CN1CCN(C(=O)c2ccc(CN3CCOCC3)cc2)CC1,-4,0,1.7
N=c1cc(C2(O)CCCCC2)n2c(nc3ccccc32)s1,59*,-4,0.65
CC1(C)C(=O)N(OCc2ccccc2)C(C)(C)C(=O)N1OCc1ccccc1,-9,1,/
Cc1sc2ncnc(N3CCN(CCOc4ccc(Cl)cc4)CC3)c2c1C,99*,-9,/
O=C(O)c1cccc(S(=O)(=O)Nc2ccccc2Cl)c1,-11,0,-0.4
Cc1ccc2[nH]c3c(N4CCN(Cc5ccccc5)CC4)ncnc3c2c1,84,-2,-0.06
CN=C(Nc1cc(C)nn1CCC#N)c1ccccc1,4,0,-0.42
CCOC(=O)N1CCC(NC(=O)C2CCCN(Cc3nc(-c4cccc(Cl)c4)oc3C)C2)CC1 (configuration not stated),60*,-3,-0.25
Cc1ccc(NC(=S)Nc2ccc(Cl)c(Cl)c2)c(OC(F)F)c1,99,-10,/
CC(/C=N/NC(=O)c1ccc(Br)cc1)=C\c1ccccc1,7,9,/
Cc1ccc(N2C(N)=C(C#N)C3(C(=O)N(C)c4ccccc43)C3=C2CC(C)(C)CC3=O)cc1Cl (configuration not stated),12,102,/
CC(/C=C1\SC(=S)N(CCCC(=O)Nc2ccc(C(=O)O)c(O)c2)C1=O)=C\c1ccccc1,3,86*,/
SMILES,Mac1 fbg inh,CD11b adhes enh,WNV protease inh
CN(C)c1ccc(/C=C/c2ccncc2)cc1,-26,1,0.83
Cc1ccc(NC(=O)CCCN2C(=O)/C(=C/C=C/c3ccccc3)SC2=S)cc1,11,17,/
COC(=O)c1ccc(NC(=S)NC(=O)c2cc(-c3ccccc3)nc3ccccc23)cc1,4,5,/
C/C(N)=C(/C#N)C(=O)CSc1nc2ccccc2c(=O)n1-c1ccc(C)c(Cl)c1,-9,1,/
O=C1c2ccccc2C(O)(Cc2ccccc2)N1c1ccc2c(c1)OCO2 (configuration not stated),-25,7,-1.4
O=C(Nc1ccc(F)cc1)c1ccc(CSc2ccccc2)o1,97*,-10,/
CC1=NN(c2ccc(C)cc2C)C(=O)C1C(c1cccc(O)c1)C1C(=O)N(c2ccc(C)cc2C)N=C1C (configuration not stated),-12,0,/
Cc1sc2ncnc(NCC3COc4ccccc4O3)c2c1C (configuration not stated),100*,-9,/
FC(F)Sc1ccc(NC(=S)NC2CCCCC2)cc1,49,-9,/

# Screens from PubChem BioAssay.
